From PubChem BioAssay
Shown are actives, neighbours in structure and some others; about 12% of the full set was active somewhere.
BAZ2B inh: qHTS Assay for Inhibitors of BAZ2B. AID 504333, 2011. Potency, µM (top dose mostly 114 µM), actives largely listed as inhibitors. Bromodomain adjacent to zinc finger domain protein 2B (Homo sapiens), Q9UIF8. 4.4% of 360,000 active. AlphaScreen BAZ2B-H3K14Ac peptide displacement; also: nearly all actives have a fitted effect of over 60% in size
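Complex of BAZ2B and biotin-H3K14Ac (50 nM apiece) forms over 30 min at RT, then faces library compounds up to 110 uM for another 30 min; AlphaScreen beads added, 20 min dark incubation, luminescence read.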
Sfp inh: qHTS Assay for Inhibitors of Bacillus subtilis Sfp phosphopantetheinyl transferase (PPTase); 4'-phosphopantetheinyl transferase ffp (Bacillus subtilis), Q9F4F7; Biochemical Sfp PPTase activity, qHTS; Potency, µM, actives largely listed as inhibitors; 3.5% of 310,000 active; AID 1490, 2009;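 also: the enzyme is Sfp with the accession as filed and its product quenches rhodamine fluorescence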
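Step 1, compound plus 15 nM Sfp-PPTase, 15 min, room temperature. Step 2, add rhodamine-CoA (5 uM) and BHQ-2-YbbR (12.5 uM). Step 3, read 525/598 nm fluorescence at 0 and 30 min.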
HP1b binding inh: HTS for Inhibitors of HP1-beta Chromodomain Interactions with Methylated Histone Tails. Chromobox protein homolog 1 (Homo sapiens), P83916. AlphaScreen HP1-beta / biotin-H3K9me3 peptide binding. Potency, µM (titrated, usually from 114 µM), hits mostly inhibitors. 0.56% of 390,000 active. AID 540317, 2011; also: nearly all actives have a fitted effect of over 70% in size
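HP1-beta protein (50 nM final) preincubated 30 min at room temperature with biotinylated H3(1-18)K9me3 peptide (50 nM) in PBS pH 7.4, 0.01% Tween-20, then compound added for 30 min. AlphaScreen streptavidin donor/nickel chelate acceptor beads (10 ug/mL final), 30 min dark, luminescence read.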
G9a inh: qHTS Assay for Inhibitors of Histone Lysine Methyltransferase G9a; G9a H3K9 monomethylation, AlphaScreen, 2 h; Histone-lysine N-methyltransferase EHMT2 (Homo sapiens), Q96KQ7; AID 504332, 2011; 8.8% of 350,000 active; Potency, µM (doses to about 102 µM), actives largely listed as inhibitors; also: nearly all actives have a fitted effect of over 75% in size
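G9a (20 nM) preincubated 15 min RT with compounds, then 500 nM biotinylated H3K9 peptide and 20 uM SAM added; 2 h RT reaction. Monomethyl-H3K9 product detected by AlphaScreen with anti-H3K9me1 antibody, streptavidin donor and anti-rabbit IgG acceptor beads.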
JMJD2A Tudor: qHTS Assay for Inhibitors of JMJD2A-Tudor Domain | Lysine-specific demethylase 4A (Homo sapiens), O75164 | AlphaScreen JMJD2A-Tudor / H3K4me3 peptide binding | Potency, µM (series often up to 114 µM), most hits filed as inhibitors | 4.4% of 390,000 active; also: nearly all actives have a fitted effect of over 50% in size
Target sequence (O75164 whole entry, looked up, the tested form may be a part): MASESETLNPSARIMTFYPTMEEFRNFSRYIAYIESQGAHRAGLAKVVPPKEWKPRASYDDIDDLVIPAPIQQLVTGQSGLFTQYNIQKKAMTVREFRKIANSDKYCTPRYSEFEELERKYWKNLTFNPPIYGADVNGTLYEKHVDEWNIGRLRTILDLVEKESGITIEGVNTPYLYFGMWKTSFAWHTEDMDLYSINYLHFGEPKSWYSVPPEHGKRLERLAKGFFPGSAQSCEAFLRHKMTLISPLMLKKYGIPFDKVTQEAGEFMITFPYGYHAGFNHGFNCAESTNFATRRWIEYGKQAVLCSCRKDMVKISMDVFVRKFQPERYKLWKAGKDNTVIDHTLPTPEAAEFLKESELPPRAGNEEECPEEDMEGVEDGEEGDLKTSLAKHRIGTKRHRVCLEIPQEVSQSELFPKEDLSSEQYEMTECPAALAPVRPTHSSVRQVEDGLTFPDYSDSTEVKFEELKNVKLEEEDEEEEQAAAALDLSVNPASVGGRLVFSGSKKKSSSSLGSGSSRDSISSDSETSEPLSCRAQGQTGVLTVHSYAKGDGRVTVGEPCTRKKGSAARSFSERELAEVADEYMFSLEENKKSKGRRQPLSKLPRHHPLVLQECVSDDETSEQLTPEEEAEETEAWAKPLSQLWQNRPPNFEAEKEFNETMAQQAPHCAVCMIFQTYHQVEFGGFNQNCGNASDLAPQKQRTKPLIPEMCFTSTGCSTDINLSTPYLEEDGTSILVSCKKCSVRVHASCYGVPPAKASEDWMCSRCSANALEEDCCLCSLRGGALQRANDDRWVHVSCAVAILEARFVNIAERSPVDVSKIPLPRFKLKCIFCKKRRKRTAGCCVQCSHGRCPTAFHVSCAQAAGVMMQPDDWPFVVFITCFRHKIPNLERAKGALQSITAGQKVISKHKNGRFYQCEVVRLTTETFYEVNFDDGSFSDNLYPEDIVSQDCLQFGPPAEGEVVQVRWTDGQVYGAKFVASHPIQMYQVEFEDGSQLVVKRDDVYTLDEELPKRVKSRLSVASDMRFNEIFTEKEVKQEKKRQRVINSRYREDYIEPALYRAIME
L3MBTL1 block: qHTS Assay for the Inhibitors of L3MBTL1. AlphaScreen L3MBTL1–H3K9me1 peptide binding. Lethal(3)malignant brain tumor-like protein 1 (Homo sapiens), Q9Y468. 0.66% of 230,000 active. Potency, µM (series often up to 57.1 µM), actives largely listed as inhibitors. AID 485360, 2010; also: nearly all actives have a fitted effect of over 60% in size
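AlphaScreen assay: L3MBTL1 (50 nM final) was preincubated 30 min at room temperature with biotinylated H3(1-15)K9me1 peptide (75 nM final), then 30 min with library compounds; streptavidin donor and nickel chelate acceptor beads (10 ug/mL final) added, 30 min dark.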
A number is an active result; - = inactive; ? = inconclusive; . = no result shown; [ ] = dose if it differs, or a comment. Calls follow the shape of the dose curve; as a rule, active = well fitted curve in the direction sought with a large enough effect; inconclusive = small, poorly fitted or top-dose-only effect, or another doubt; inactive = no such curve, though single readings can be large; an effect the other way counts as inactive or inconclusive.

SMILES	BAZ2B inh	Sfp inh	HP1b binding inh	G9a inh	JMJD2A Tudor	L3MBTL1 block
COc1ccc(NC(=S)NCCCN2CCCC2=O)c(OC)c1	-	40µM	-	?	-	-
CC1=C(C)CS(=O)N(S(=O)(=O)c2ccc(Cl)cc2)C1 (centres undefined)	-	3.5µM	-	2.2µM	-	-
Cc1ccc(Cn2c(C(C)Nc3nc(-c4ccc(Cl)cc4)cs3)nc3cc(C(=O)NCCCO)ccc32)cc1 (centres undefined)	.	.	-	.	79µM	.
COc1ccc(S(=O)(=O)CC(=O)c2cc3cc(Br)ccc3oc2=O)cc1	45µM	-	-	25µM	?	.
CN(Cc1cccc([N+](=O)[O-])c1)Cc1cccc2ccccc12	-	-	-	.	-	-
CC(=O)Nc1sc(N/N=C\c2ccccc2Cl)nc1-c1cccs1	-	-	-	-	?	-
CCOC(=O)c1[nH]c2ccc(F)cc2c1NC(=O)CCN1CCOCC1	-	-	-	-	-	-
O=C(O)CCN1C(=O)/C(=C\c2cccc(OCc3ccccc3)c2)SC1=S	-	-	-	?	-	.
COc1cccc(Cn2c(=O)c(CCc3ccccc3)nc3cnc(N4CCOCC4)nc32)c1	.	-	.	-[0.501 µM]	.	.
CCOC(=O)c1c(NC(=O)c2cccs2)sc2c1CCN(C(=O)OCC)C2	-	?	-	-	-	-[11.4 µM]
O=C(CCn1c(=O)c2cccn2c2cccnc21)NCc1ccc(F)cc1	-	.	-	-	-	.
CCOCCSc1c(C)cnc2c1c(=O)n(C)c(=O)n2C	-	.	-	12.6µM	-	.
COc1ccc2c(c1)cc1c(=O)n(CC(=O)NCCc3ccccc3)nc(C)n12	-	.	-	-	-	.
CC1CCCCN1CCCOC(=O)c1ccccc1 (centres undefined)	.	-	.	?	.	.
CCCC12CN3CC(C)(CN(C1)C3c1ccco1)C2=O (centres undefined)	-	-	-	-	56.2µM	.
COc1cccc(-c2cc(=O)c3cc(NC(=O)c4ccccc4)ccc3[nH]2)c1	-	-	-	-	-	-
CCOC(=O)Nc1ccc2c(c1)C(=NNC(N)=S)c1ccccc1-2	.	.	-	.	?	.
Oc1ccccc1C1Nc2cccc3cccc(c23)N1	35µM	22µM	?	-	-[11.4 µM]	?
CC(=O)Nc1ccc(NC2=CC(=O)c3ccccc3C2=O)cc1	13µM	56µM	-	2µM	25µM	.
Nc1nc(NCc2cccc(Cl)c2)c2[nH]cnc2n1	.	.	-	.	-	.
Cc1cc(/C=C2\SC(=S)NC2=O)c(C)n1C	45µM	-	-	40µM	45µM	-
CCCOCc1cc(CN2CCN(c3cccc(Cl)c3)CC2)c(O)c2ncccc12	31.6µM	.	-	-	12.6µM	.
COCC(=O)N(Cc1ccco1)c1nnc(C2CCOC2)s1 (centres undefined)	-	-	-	79µM	-	.
Cc1cc(C)cc(NC(=O)C2CCCN(S(=O)(=O)c3cccc4nsnc34)C2)c1 (centres undefined)	.	.	-	-	-	.
O=C(Cc1ccc(Cl)cc1)Nc1cccc(S(=O)(=O)Nc2ccccc2F)c1	-	-	-	-	-	-
SMILES	BAZ2B inh	Sfp inh	HP1b binding inh	G9a inh	JMJD2A Tudor	L3MBTL1 block
Cc1cc(C)nc(-n2nc(C)c3c2NC(=O)CC3c2cccc(O)c2)n1 (centres undefined)	-	.	-	-	-	.
CC(C)CCOc1cccc(C2c3c(oc4ccccc4c3=O)C(=O)N2CCCN2CCOCC2)c1 (centres undefined)	.	.	-	.	-	.
CCCC(=O)Nc1ccccc1NC(=O)c1cc(OC)c(OC)c(OC)c1	-	-	-	89µM	-	.
CC1CCCCC1N1CCN(C(=O)c2cccc(F)c2)CC1 (centres undefined)	?	-	?	?	40µM	-
O=C(Cn1cc(COc2ccccc2C(F)(F)F)nn1)c1ccc(O)cc1	.	.	-	.	44.7µM	.
CN1CCC(N(C)S(=O)(=O)c2ccc(NC(=O)COc3cccc(Cl)c3)cc2)CC1	-	.	-	40µM	-	-
COc1cc(NC(=O)[C@H](C)NC(=O)N2CCn3c2nc2ccccc23)cc(OC)c1	50.1µM	-	-	-	-	.
Nc1c(-c2ccc3c(c2)OCCO3)oc2ccccc2c1=O	-	-	-	50.1µM	-	.
O=C(COC(=O)c1cnccn1)c1ccc([N+](=O)[O-])cc1	?	20µM	-	25.1µM	-	-
O=C(NNC(=O)c1cc2ccccc2oc1=O)c1ccccc1	-	50µM	?	32µM	-	.
CC1CC(C)CN(Cc2nc(N)nc(Nc3ccc4ccccc4c3)n2)C1 (centres undefined)	50µM	-	-	-	-[11.4 µM]	?
COc1ccccc1-n1c(=O)c2c3c(sc2n2c(=S)[nH]nc12)CCC3	-	-	-	3.16µM	14.1µM	-
CN1CCN(CCCCC(=O)c2ccccc2)CC1	?	-	-	?	-	.
CC(=O)C[C@H](O)[C@@H](NC(=O)OC(C)(C)C)C(C)C	.	-	.	.	.	.
CCOC(=O)c1[nH]c2cc(OC)c(OC)cc2c1NC(=O)CN1CCN(C)CC1	-	-	.	?	.	.
C/C(=N\Nc1cc(C(F)(F)F)ccc1Cl)c1ccncc1	-	-	-	40µM	-	.
CCOc1cc2sc(N3CCC(C(=O)Nc4ccc(C)cc4C)CC3)nc2cc1Br	-	.	-	-	-	.
CC(=O)Nc1sc(N/N=C\c2ccccc2)nc1-c1cccs1	?	50.1µM	50.1µM	11.2µM	20µM	-
Cc1ccc(N2CCN(c3cc(C)nc4c(-c5ccc(Cl)cc5)c(C)nn34)CC2C)cc1 (centres undefined)	-	.	-	-	-	.
Fc1ccccc1/C=N/n1c(COc2ccccc2)n[nH]c1=S	?	56.2µM	?	2.24µM	31.6µM	.
CN=C1C=CC(=C(c2ccc(N(C)C)cc2)c2ccc(N(C)C)cc2)C=C1	.	45µM	.	?	.	.
CCOC(=O)CNC(=O)c1cc2c(=O)n3cccc(C)c3nc2n1C	?	.	-	-	-	.
Cc1ccc(O)c(NC(=S)NC(=O)/C=C/c2ccco2)c1	-	-	-	-	-	-
Cc1ccc(C)n1NC(=O)c1cccs1	-	-	-	-[12.7 µM]	-	-
Cc1cccc(-n2c(SCC(=O)Nc3ccc(C)c(C)c3)nc3n[nH]c(C)c3c2=N)c1	-	.	-	-	-	.
O=C(Nc1nc(-c2ccccn2)cs1)c1cc(Cl)ccc1[N+](=O)[O-]	14µM	45µM	?	5.6µM	56µM	10µM
O=C(O)c1cccc(NC(=O)c2cn(-c3ccccc3)nc2-c2ccncc2)c1	?	-	?	32µM	-	-
